HT1080-NT tox = qHTS for induction of synthetic lethality in tumor cells producing 2HG: qHTS for the HT-1080-NT fibrosarcoma cell line. actives 1.6% (n = 360,000). HT-1080-NT fibrosarcoma viability, CellTiter-Glo ATP luminescence, 48 h. Potency, µM (series often up to 46.1 µM), without a hit: top-dose activity, negative = less viability, actives largely listed as cytotoxic;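 also: NT is the 2HG producing partner of a matched IDH1 knockdown line; potency is read from the fitted curve at half-maximal effect; 0% = DMSO-treated cells and -100% = media-only wells without cells; nearly all actives have a fitted effect of over 55% in size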
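A 48-hour cytotoxicity screen used HT-1080-NT cells plated 2 hours before compound delivery. ATP-based CellTiter-Glo luminescence measured viability, normalized to DMSO and no-cell controls.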
HT1080 IDH1KD tx = qHTS for induction of synthetic lethality in tumor cells producing 2HG: qHTS for the HT-1080-IDH1KD cell line. actives 2% (n = 360,000). Potency, µM (doses to about 46.1 µM), for the others: at the highest dose activity, negative = toxicity, usual class: cytotoxic. HT-1080 IDH1 knockdown viability, ATP luminescence, 48 h;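 also: potency is read from the fitted curve at half-maximal effect; 0% = DMSO wells and -100% = cell-free medium wells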
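HT-1080-IDH1KD cells (IDH1 knocked down), 750/well in RPMI with 5% FBS, treated with compound 48 h at 37 degrees C. Viability by CellTiter-Glo luminescence, normalised to DMSO and no-cell wells; concentration-response curves classed.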
IL1B secr inh = qHTS for Inhibitors of Inflammasome Signaling: IL-1-beta AlphaLISA Primary Screen; THP-1 LPS/ATP IL-1B secretion, AlphaLISA, 16 h; stronger effect = lower value; activity change, % at 57.5 µM; actives 4.7% (n = 360,000); AID 743279, 2014; in the data active = activity change below about -50%; inconclusive = mostly about -30% to -49%
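THP-1 cells pretreated 1 hr with compounds (up to 57.5 uM final), then stimulated with LPS (250 ng/mL final) plus ATP (1.25 mM final); secreted IL-1B measured by AlphaLISA after 16 hr, decreased signal indicating inhibition.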
DT40 TDP1 no CPT = qHTS for Inhibitors of human tyrosyl-DNA phosphodiesterase 1 (TDP1): qHTS in cells in absence of CPT; DT40 Tdp1-/- hTDP1 cells, no CPT, ATP luminescence, 48 h; actives 15% (n = 420,000); Potency, µM (series often up to 46.2 µM), for inactives: at the highest dose activity change, negative = growth inhibition, hits mostly inhibitors; also: potency is read from the fitted curve at half-maximal effect; nearly all actives have a fitted effect of over 55% in size
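Seeded 400 DT40-hTDP1 cells/well (vehicle DMSO, no 20 nM CPT); pinned compounds; ≥48 hr at 37 °C; CellTiter-Glo luminescence as viability measure.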
ELG1 repair inh = qHTS screen for small molecules that inhibit ELG1-dependent DNA repair in human embryonic kidney (HEK293T) cells expressing luciferase-tagged ELG1. HEK293T ELG1-luciferase reporter, luminescence, 16 h; DNA damage induced by 5-fluorouridine. Potency, µM (highest dose often 46.1 µM), for inactives: top-dose activity change, negative = inhibition, usual class: inhibitors. AID 504467, 2011. actives 2.3% (n = 330,000); also: potency is read from the fitted curve at half-maximal effect; nearly all actives have a fitted effect of over 55% in size
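HEK293T cells expressing luciferase-tagged ELG1 (2,000/well) received 5-Fluorouridine plus compound or DMSO for 16 hr at 37 °C. Luciferase was read by ONE-Glo luminescence after 30 min at room temperature.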
TDP1 cell CPT = qHTS for Inhibitors of human tyrosyl-DNA phosphodiesterase 1 (TDP1): qHTS in cells in presence of CPT; chicken DT40 Tdp1-/-;hTDP1 cells + 20 nM CPT, ATP luminescence, 48 h; Potency, µM (titrated, usually from 46.2 µM), for the others: at the top dose activity change, negative = growth inhibition, hits mostly inhibitors; actives 12% (n = 420,000); AID 686979, 2013; also: potency is read from the fitted curve at half-maximal effect; nearly all actives have a fitted effect of over 55% in size
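Chicken DT40 Tdp1-/- cells complemented with human TDP1, 400 cells/well, exposed to compounds plus 20 nM camptothecin for at least 48 h at 37 C; viability read as ATP content by CellTiter-Glo luminescence.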
* = called active by the depositor; [ ] = remark or other dose. Only some compounds are listed: those with a hit (about 19% of all), similar ones and a draw of the others. Unless noted, calls follow the shape of the dose curve; as a rule, active = well fitted curve in the direction sought with a large enough effect; inconclusive = small, poorly fitted or top-dose-only effect, or another doubt; inactive = no such curve, though single readings can be large; an effect the other way counts as inactive or inconclusive. Unless noted, % is scaled to controls: 0 for no effect and ±100 for the full control effect.

For c1ccc2c(N3CCOCC3)nc(-c3ccoc3)nc2c1 the results were DT40 TDP1 no CPT -16% and TDP1 cell CPT inconclusive.
Screening Cc1nn(C)c(C)c1/C=C/C(=O)O returned HT1080-NT tox 3%, HT1080 IDH1KD tx 7%, IL1B secr inh 7, DT40 TDP1 no CPT 6%, ELG1 repair inh -1% and TDP1 cell CPT 2%.
Screening CCOC(=O)CNC(=O)Cn1cnc2c(nnn2-c2ccc(OC)cc2)c1=O returned HT1080-NT tox -1%, HT1080 IDH1KD tx 6%, IL1B secr inh -6, DT40 TDP1 no CPT -1%, ELG1 repair inh 5% and TDP1 cell CPT 3%.
Screening COc1cc(/C=C2\SC(=Nc3ccc(Cl)c(C(=O)O)c3)NC2=O)c(Br)c(Br)c1O returned HT1080-NT tox 0%, HT1080 IDH1KD tx 1%, IL1B secr inh 32, DT40 TDP1 no CPT 3%, ELG1 repair inh 3% and TDP1 cell CPT -1%.
Screening CCOC(=O)N1CCN(C(=O)C[C@@H]2C[C@@]3(C(=O)OC)CCCCC=C3N(Cc3cccc4ccccc34)C2=O)CC1 returned HT1080-NT tox -7%, HT1080 IDH1KD tx -22%, IL1B secr inh -10, DT40 TDP1 no CPT 21µM* and TDP1 cell CPT inconclusive.
COc1ccc(-n2cnc3c(sc4nc(N5CCOCC5)c5c(c43)CCCC5)c2=O)cc1 was read as HT1080-NT tox 24%, HT1080 IDH1KD tx 2%, IL1B secr inh -13, DT40 TDP1 no CPT 23µM*, ELG1 repair inh 20% and TDP1 cell CPT 18µM*.
For Cc1ccc(NS(=O)(=O)c2cc(C(=O)Nc3cccc(N(C)S(C)(=O)=O)c3)ccc2C)c(C)c1 the results were HT1080-NT tox -2%, HT1080 IDH1KD tx -1%, IL1B secr inh -7, DT40 TDP1 no CPT 18µM*, ELG1 repair inh inconclusive and TDP1 cell CPT 16µM*.
For COC(=O)c1ccccc1NC(=O)CN(C)S(=O)(=O)c1ccc(OC)c(C)c1 the results were HT1080-NT tox -8%, HT1080 IDH1KD tx -20%, IL1B secr inh 13, DT40 TDP1 no CPT inconclusive, ELG1 repair inh inconclusive and TDP1 cell CPT 23µM*.
Screening O=S1(=O)CCOCCCN1Cc1ccccc1 returned HT1080-NT tox 0%, HT1080 IDH1KD tx 0%, IL1B secr inh 16, DT40 TDP1 no CPT 7%, ELG1 repair inh -4% and TDP1 cell CPT 13%.
CCC(C)(C)NC(=O)C(c1ccccc1)N(Cc1cccs1)C(=O)Cn1nnc2ccccc21 (stereo not given) was read as HT1080-NT tox 1%, HT1080 IDH1KD tx 1%, IL1B secr inh -9, DT40 TDP1 no CPT inconclusive and TDP1 cell CPT 18µM*.
Screening CN(C)CCN(C(=O)c1ccco1)c1nc2cc3c(cc2s1)OCCO3 returned HT1080-NT tox -22%, HT1080 IDH1KD tx -13%, IL1B secr inh 7, DT40 TDP1 no CPT 3.7µM*, ELG1 repair inh inconclusive and TDP1 cell CPT 4.6µM*.
Screening Cc1cc(CNC(=O)c2cnn(-c3ncc4c(n3)-c3ccccc3CCC4)c2C2CC2)on1 returned DT40 TDP1 no CPT inconclusive and TDP1 cell CPT -6%.
For COc1ccc(Cl)cc1NC(=O)COC(=O)/C=C/c1c(C)nn(C2CCS(=O)(=O)C2)c1Cl (stereo not given) the results were HT1080-NT tox 4%, HT1080 IDH1KD tx 11%, IL1B secr inh -2, DT40 TDP1 no CPT -15%, ELG1 repair inh 13µM* and TDP1 cell CPT -8%.
For O=C(CCN1CCN(c2ccccc2)CC1)Nc1cccc(Br)c1 the results were HT1080-NT tox -11%, HT1080 IDH1KD tx -12%, IL1B secr inh -16, DT40 TDP1 no CPT inconclusive, ELG1 repair inh inconclusive and TDP1 cell CPT -28%.
Screening O=C(O)C(Cc1c[nH]c2ccccc12)N1CCS(=O)(=O)CC1 (stereo not given) returned HT1080-NT tox 1%, HT1080 IDH1KD tx 0%, IL1B secr inh 0, DT40 TDP1 no CPT -2%, ELG1 repair inh 3% and TDP1 cell CPT -2%.
Screening Clc1ccc(-c2nc(-c3cc4cc(Cl)ccc4o3)cs2)cc1 returned HT1080-NT tox -4%, HT1080 IDH1KD tx -4%, IL1B secr inh 5, DT40 TDP1 no CPT -5%, ELG1 repair inh 1% and TDP1 cell CPT -7%.
`Cc1cc(OCC(=O)NC(C)c2ccccc2)ccc1[N+](=O)[O-]` (stereo not given) gave HT1080-NT tox -5%, HT1080 IDH1KD tx inconclusive, IL1B secr inh -7, DT40 TDP1 no CPT 16µM*, ELG1 repair inh 0% and TDP1 cell CPT 18µM*.
Screening CC(C)(CN1CCNCC1)NS(=O)(=O)c1ccc(Cl)cc1 returned HT1080-NT tox -4%[9.24 µM], HT1080 IDH1KD tx inconclusive, IL1B secr inh 0, DT40 TDP1 no CPT inconclusive, ELG1 repair inh 11% and TDP1 cell CPT 23µM*.
Screening COc1cccc(CNC(=O)c2c(OC)cc(=O)n3c2CCN(C(=O)C2CC=CCC2)CC3)c1 (stereo not given) returned DT40 TDP1 no CPT -13% and TDP1 cell CPT -9%.
Cc1nn(C(C)C(=O)N2CCN(c3ccc(F)cc3)CC2)c(=O)c2c1sc1ccccc12 (stereo not given) was read as DT40 TDP1 no CPT -24% and TDP1 cell CPT -20%.
Screening O=C(NCCc1ccc(Cl)cc1)c1cccc(NC2=NC3CS(=O)(=O)CC3S2)c1 (stereo not given) returned HT1080-NT tox 14%, HT1080 IDH1KD tx 9%, IL1B secr inh -5, DT40 TDP1 no CPT 12%, ELG1 repair inh 13% and TDP1 cell CPT 0%.
For Cc1cc(=O)c2c(N(C)C)cccc2[nH]1 the results were HT1080-NT tox 0%, HT1080 IDH1KD tx 5%, IL1B secr inh -3, DT40 TDP1 no CPT inconclusive and TDP1 cell CPT 1%.
`Cc1cc(C)cc(C(=O)NC(CC(N)=O)c2ccc(NC3CCCCC3)c([N+](=O)[O-])c2)c1` (stereo not given) gave HT1080-NT tox -5%, HT1080 IDH1KD tx 3%, IL1B secr inh 9, DT40 TDP1 no CPT -3%, ELG1 repair inh -2% and TDP1 cell CPT -23%.
`COc1ccccc1N(C)S(=O)(=O)c1ccc(Cl)c(C(=O)Nc2cccc(C)n2)c1` gave HT1080-NT tox -13%, HT1080 IDH1KD tx -11%, IL1B secr inh -24, DT40 TDP1 no CPT 16µM*, ELG1 repair inh inconclusive and TDP1 cell CPT 18µM*.
For CCn1cc2nc(SCC(=O)Nc3ccc(OC)c(OC)c3)n(Cc3ccc(OC)cc3)c(=O)c2n1 the results were HT1080-NT tox -21%, HT1080 IDH1KD tx -18%, IL1B secr inh 0, DT40 TDP1 no CPT inconclusive, ELG1 repair inh -16% and TDP1 cell CPT inconclusive.
O=C(c1ccsc1)N1CCCC(N2CCOCC2)C1 (stereo not given) was read as HT1080-NT tox -1%, HT1080 IDH1KD tx -7%, IL1B secr inh 0, DT40 TDP1 no CPT 1%, ELG1 repair inh 10% and TDP1 cell CPT 26%.
COc1ccc(CC(N)c2csc(Nc3ccc(C(=O)c4ccccc4)cc3)n2)cc1 (stereo not given) was read as HT1080-NT tox inconclusive, HT1080 IDH1KD tx inconclusive, IL1B secr inh -70*, DT40 TDP1 no CPT 9.2µM* and TDP1 cell CPT 12µM*.
